# Experiments:
# Test in all cases: DAPPL (digital affinity profiling via proximity ligation, sequencing); 10 mM Tris-HCl pH 7.5, 50 mM NaCl, 1 mM DTT, 4% glycerol, room temperature, 30 min; GST-TFs on glutathione beads, 16-mer random dsDNA library, 0.1% formaldehyde crosslink after washing; high values mean tight binding
# FLI1 = target: T1, FLI1 (Homo sapiens, UniProt Q01543 1-452); conditions: protein: recombinant; tags: N-terminal GST; dsDNA, one strand shown
# T1 sequence: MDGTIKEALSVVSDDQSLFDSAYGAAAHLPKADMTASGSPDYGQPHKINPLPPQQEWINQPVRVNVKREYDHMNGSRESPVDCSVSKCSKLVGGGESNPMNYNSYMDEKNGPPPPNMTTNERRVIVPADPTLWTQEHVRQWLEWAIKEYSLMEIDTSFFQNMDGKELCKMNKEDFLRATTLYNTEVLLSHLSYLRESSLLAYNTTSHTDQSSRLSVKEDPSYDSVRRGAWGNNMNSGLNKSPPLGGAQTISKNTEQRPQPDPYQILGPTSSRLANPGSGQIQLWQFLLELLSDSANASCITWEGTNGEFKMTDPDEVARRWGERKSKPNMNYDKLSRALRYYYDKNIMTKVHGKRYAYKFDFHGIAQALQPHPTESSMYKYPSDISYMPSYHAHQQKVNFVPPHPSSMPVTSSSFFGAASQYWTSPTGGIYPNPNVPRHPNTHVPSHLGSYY
# In short: (§1)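 Pools of DNA-barcoded human transcription factors, expressed in yeast as GST fusions on glutathione beads and combined with a tag-only sample, were incubated with 200 nmole of a 16-mer random double-stranded DNA library. Incubation took 30 min at room temperature in Tris/NaCl/DTT/glycerol buffer and was followed by washing, 0.1% formaldehyde crosslinking, proximity ligation (BsaI/T4 ligase, 1 h, 37 °C), PCR amplification and sequencing on an Illumina NextSeq500. Binding signal is the ratio of a hexamer's read frequency for a factor to its frequency for the tag-only sample.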
# ELK1 = target: T2, ELK1 (Homo sapiens, UniProt P19419 1-428); conditions: protein: recombinant; tags: N-terminal GST; dsDNA, one strand shown
# T2 sequence: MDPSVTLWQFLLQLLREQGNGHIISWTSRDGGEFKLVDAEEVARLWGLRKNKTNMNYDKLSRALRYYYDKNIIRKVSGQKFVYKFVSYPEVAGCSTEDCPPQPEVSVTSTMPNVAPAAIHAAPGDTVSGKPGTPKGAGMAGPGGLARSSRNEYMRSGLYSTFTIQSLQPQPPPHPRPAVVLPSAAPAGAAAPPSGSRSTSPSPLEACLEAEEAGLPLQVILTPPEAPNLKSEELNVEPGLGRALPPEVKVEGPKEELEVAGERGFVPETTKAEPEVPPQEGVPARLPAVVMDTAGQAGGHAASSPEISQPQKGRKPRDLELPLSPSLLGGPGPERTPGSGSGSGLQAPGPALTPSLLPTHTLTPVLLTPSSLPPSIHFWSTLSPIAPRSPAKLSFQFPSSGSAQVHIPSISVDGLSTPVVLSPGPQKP
# In short: as §1
# GABPA = target: T3, GABPA (Homo sapiens, UniProt Q06546 1-454); conditions: protein: recombinant; tags: N-terminal GST; dsDNA, one strand shown
# T3 sequence: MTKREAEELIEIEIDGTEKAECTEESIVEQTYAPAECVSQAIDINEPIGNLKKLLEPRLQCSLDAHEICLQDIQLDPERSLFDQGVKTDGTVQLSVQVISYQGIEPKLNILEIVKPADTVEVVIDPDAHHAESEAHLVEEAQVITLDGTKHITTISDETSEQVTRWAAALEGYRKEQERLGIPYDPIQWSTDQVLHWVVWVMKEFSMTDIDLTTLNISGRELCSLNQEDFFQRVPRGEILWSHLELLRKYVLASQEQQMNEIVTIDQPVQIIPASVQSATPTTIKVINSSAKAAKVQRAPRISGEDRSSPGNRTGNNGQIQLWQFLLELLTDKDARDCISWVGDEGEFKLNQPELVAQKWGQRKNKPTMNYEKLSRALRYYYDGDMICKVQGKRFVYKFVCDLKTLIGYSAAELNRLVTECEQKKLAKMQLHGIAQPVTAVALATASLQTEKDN
# In short: as §1
# ERG = target: T4, ERG (Homo sapiens, UniProt P11308 1-479); conditions: protein: recombinant; tags: N-terminal GST; dsDNA, one strand shown
# T4 sequence: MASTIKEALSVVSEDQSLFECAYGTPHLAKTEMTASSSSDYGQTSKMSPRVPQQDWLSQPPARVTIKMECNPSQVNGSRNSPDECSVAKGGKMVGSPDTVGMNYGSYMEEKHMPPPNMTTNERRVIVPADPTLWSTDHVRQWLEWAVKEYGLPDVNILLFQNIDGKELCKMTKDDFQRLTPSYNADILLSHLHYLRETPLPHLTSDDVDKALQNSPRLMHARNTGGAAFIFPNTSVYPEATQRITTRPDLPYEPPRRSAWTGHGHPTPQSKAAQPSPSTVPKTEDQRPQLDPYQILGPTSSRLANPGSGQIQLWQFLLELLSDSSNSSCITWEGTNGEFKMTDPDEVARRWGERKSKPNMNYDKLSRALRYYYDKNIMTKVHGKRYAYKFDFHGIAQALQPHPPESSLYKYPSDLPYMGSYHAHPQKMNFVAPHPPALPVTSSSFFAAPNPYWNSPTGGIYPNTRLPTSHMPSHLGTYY
# In short: as §1
# ELF1 = ELF1 (Homo sapiens, UniProt P32519 1-619); conditions: protein: recombinant; tags: N-terminal GST; dsDNA, one strand shown
# In short: as §1
# EHF = target: T5, EHF (Homo sapiens, UniProt Q9NZC4 1-300); conditions: protein: recombinant; tags: N-terminal GST; dsDNA, one strand shown
# T5 sequence: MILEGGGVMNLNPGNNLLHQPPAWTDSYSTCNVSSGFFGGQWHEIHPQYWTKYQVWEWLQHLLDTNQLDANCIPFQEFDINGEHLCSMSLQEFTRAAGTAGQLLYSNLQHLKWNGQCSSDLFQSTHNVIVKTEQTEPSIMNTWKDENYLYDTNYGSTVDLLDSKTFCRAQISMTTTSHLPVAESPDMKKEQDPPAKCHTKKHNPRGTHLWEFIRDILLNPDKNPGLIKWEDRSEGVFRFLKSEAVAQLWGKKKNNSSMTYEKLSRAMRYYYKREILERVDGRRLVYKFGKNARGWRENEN
# In short: as §1
# SPI1 = SPI1 (Homo sapiens, UniProt P17947 1-270); conditions: protein: recombinant; tags: N-terminal GST; dsDNA, one strand shown
# In short: as §1
# SPIB = SPIB (Homo sapiens, UniProt Q01892 1-262); conditions: protein: recombinant; tags: N-terminal GST; dsDNA, one strand shown
# In short: as §1
# ELK3 = target: T6, ELK3 (Homo sapiens, UniProt P41970 1-407); conditions: protein: recombinant; tags: N-terminal GST; dsDNA, one strand shown
# T6 sequence: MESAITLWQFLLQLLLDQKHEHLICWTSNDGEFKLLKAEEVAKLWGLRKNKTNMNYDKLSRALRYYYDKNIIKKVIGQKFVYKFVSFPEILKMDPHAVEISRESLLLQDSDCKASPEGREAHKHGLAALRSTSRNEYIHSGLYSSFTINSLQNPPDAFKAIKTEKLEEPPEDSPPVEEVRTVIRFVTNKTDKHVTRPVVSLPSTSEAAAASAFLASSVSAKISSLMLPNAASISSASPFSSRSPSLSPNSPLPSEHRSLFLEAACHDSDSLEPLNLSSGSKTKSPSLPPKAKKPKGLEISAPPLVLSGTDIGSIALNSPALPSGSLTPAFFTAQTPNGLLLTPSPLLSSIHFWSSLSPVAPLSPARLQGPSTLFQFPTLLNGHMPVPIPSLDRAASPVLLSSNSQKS
# In short: as §1
# FEV = target: T7, FEV (Homo sapiens, UniProt Q99581 1-238); conditions: protein: recombinant; tags: N-terminal GST; dsDNA, one strand shown
# T7 sequence: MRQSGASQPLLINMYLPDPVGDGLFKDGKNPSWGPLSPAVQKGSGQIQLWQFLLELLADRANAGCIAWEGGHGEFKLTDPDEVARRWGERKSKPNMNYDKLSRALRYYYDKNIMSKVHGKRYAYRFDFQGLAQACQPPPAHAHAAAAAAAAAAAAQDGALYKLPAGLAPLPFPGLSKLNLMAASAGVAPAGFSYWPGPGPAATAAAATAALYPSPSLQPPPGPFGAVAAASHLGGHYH
# In short: as §1
# ETV5 = ETV5 (Homo sapiens, UniProt P41161 1-510); conditions: protein: recombinant; tags: N-terminal GST; dsDNA, one strand shown
# In short: as §1
# HSF1 = HSF1 (Homo sapiens, UniProt Q00613 1-529); conditions: protein: recombinant; tags: N-terminal GST; chain copies: 3; dsDNA, one strand shown
# In short: as §1
# SPIC = target: T8, SPIC (Homo sapiens, UniProt Q8N5J4 1-248); conditions: protein: recombinant; tags: N-terminal GST; dsDNA, one strand shown
# T8 sequence: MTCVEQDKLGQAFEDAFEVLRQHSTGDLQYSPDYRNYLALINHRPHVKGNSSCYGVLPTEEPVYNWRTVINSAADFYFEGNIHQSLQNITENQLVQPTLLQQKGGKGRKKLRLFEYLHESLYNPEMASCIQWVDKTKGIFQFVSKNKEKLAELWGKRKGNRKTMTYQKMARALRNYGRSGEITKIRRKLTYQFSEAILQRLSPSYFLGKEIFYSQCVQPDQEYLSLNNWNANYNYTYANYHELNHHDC
# In short: as §1
# ELF4 = ELF4 (Homo sapiens, UniProt Q99607 1-663); conditions: protein: recombinant; tags: N-terminal GST; dsDNA, one strand shown
# In short: as §1
# ELK4 = target: T9, ELK4 (Homo sapiens, UniProt P28324-2 1-405); conditions: protein: recombinant; tags: N-terminal GST; dsDNA, one strand shown
# T9 sequence: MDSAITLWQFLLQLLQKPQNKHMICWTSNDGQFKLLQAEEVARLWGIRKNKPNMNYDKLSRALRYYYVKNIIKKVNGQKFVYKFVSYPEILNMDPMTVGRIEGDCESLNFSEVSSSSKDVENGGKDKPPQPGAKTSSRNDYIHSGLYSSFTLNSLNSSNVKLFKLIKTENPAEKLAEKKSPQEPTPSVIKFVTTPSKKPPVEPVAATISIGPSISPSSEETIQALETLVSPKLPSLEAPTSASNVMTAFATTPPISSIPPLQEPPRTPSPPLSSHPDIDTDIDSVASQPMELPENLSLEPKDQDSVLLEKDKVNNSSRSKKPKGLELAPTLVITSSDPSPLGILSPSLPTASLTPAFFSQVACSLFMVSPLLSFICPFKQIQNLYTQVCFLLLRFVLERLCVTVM
# In short: as §1
# ETV2 = target: T10, ETV2 (Homo sapiens, UniProt O00321 1-342); conditions: protein: recombinant; tags: N-terminal GST; dsDNA, one strand shown
# T10 sequence: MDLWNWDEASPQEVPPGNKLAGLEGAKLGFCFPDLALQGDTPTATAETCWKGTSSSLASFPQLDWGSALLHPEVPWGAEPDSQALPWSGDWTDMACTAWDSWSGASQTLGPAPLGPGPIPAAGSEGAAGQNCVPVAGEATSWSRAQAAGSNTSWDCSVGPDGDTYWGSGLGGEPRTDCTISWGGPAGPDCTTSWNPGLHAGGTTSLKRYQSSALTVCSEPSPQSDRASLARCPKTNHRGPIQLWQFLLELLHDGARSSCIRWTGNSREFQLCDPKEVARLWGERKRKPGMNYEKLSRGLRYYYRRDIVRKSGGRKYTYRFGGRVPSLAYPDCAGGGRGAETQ
# In short: as §1
# ELF3 = target: T11, ELF3 (Homo sapiens, UniProt P78545 1-371); conditions: protein: recombinant; tags: N-terminal GST; dsDNA, one strand shown
# T11 sequence: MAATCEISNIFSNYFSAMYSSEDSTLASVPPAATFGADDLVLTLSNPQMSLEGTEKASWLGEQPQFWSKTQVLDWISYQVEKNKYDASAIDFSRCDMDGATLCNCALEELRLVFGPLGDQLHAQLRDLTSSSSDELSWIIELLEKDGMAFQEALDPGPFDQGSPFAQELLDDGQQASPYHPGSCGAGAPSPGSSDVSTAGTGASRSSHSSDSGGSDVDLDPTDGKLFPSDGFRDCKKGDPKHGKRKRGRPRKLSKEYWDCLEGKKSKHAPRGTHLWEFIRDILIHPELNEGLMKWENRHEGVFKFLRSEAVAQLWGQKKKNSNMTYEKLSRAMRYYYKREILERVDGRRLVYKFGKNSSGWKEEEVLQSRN
# In short: as §1
# CRX = CRX (Homo sapiens, UniProt O43186 1-299); conditions: protein: recombinant; tags: N-terminal GST; dsDNA, one strand shown
# In short: as §1
# ETV1 = ETV1 (Homo sapiens, UniProt P50549 1-477); conditions: protein: recombinant; tags: N-terminal GST; dsDNA, one strand shown
# In short: as §1
# CRX, sequence (O43186 whole entry): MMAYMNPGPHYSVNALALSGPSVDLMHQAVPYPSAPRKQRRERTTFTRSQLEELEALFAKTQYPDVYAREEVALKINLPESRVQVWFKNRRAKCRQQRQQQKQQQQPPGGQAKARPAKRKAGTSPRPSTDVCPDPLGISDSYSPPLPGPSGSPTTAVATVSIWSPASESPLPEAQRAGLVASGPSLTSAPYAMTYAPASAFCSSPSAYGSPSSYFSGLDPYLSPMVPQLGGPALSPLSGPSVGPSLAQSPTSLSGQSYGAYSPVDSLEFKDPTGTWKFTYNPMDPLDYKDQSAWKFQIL
# ETV5, sequence (P41161 whole entry): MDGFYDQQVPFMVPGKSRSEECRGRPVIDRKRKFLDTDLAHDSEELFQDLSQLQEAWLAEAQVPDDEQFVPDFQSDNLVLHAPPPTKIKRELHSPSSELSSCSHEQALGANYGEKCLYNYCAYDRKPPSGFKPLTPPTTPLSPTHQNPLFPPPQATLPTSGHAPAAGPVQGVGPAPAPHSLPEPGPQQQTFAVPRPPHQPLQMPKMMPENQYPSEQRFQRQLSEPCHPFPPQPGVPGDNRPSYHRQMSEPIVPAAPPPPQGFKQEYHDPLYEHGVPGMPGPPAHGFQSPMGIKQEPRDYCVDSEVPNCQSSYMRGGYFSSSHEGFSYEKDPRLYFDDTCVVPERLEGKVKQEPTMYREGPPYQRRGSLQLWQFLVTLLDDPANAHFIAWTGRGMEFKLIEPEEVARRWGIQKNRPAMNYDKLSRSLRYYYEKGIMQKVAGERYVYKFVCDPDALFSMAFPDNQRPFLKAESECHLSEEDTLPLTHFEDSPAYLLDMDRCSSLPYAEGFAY
# ELF1, sequence (P32519 whole entry): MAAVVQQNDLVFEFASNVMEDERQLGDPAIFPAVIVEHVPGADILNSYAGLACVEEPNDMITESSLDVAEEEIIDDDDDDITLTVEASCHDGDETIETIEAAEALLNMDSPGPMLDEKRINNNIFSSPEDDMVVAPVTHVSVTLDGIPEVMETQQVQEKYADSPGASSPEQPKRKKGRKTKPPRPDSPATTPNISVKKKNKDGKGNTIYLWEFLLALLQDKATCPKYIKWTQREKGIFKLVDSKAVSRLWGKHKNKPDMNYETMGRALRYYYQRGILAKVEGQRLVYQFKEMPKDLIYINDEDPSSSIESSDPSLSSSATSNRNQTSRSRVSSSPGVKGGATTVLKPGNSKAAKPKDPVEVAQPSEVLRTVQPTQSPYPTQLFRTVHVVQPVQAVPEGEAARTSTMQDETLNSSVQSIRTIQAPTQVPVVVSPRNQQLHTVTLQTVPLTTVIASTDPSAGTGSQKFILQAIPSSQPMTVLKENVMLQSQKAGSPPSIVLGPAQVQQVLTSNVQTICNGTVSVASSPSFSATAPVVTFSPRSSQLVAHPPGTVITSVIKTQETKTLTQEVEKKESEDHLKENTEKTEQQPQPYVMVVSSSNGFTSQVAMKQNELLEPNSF
# SPIB, sequence (Q01892 whole entry): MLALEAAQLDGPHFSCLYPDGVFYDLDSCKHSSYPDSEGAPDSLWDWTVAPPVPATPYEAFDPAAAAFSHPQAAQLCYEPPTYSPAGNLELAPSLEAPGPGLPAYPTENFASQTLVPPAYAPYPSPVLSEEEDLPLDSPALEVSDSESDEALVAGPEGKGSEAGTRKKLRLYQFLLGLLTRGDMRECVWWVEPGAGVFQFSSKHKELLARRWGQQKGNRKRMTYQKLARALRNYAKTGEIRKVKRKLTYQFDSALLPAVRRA
# ELF4, sequence (Q99607 whole entry): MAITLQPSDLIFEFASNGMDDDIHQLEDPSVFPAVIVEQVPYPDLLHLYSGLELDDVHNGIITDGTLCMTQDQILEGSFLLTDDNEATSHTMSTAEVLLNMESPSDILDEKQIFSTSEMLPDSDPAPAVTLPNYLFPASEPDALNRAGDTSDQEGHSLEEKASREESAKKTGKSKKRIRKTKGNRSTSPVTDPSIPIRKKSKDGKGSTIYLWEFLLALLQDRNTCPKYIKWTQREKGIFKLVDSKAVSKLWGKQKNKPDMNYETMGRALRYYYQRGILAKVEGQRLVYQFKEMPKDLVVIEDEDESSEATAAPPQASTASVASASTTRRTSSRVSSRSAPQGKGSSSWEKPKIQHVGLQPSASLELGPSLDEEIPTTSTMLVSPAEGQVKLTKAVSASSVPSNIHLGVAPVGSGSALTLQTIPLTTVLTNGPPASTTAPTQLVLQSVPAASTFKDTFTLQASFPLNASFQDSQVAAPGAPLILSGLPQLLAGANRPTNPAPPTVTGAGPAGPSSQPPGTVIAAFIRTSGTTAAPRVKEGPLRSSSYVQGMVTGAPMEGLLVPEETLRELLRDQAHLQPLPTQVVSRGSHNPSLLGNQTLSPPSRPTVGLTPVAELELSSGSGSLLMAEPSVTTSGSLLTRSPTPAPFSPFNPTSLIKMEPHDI
# HSF1, sequence (Q00613 whole entry): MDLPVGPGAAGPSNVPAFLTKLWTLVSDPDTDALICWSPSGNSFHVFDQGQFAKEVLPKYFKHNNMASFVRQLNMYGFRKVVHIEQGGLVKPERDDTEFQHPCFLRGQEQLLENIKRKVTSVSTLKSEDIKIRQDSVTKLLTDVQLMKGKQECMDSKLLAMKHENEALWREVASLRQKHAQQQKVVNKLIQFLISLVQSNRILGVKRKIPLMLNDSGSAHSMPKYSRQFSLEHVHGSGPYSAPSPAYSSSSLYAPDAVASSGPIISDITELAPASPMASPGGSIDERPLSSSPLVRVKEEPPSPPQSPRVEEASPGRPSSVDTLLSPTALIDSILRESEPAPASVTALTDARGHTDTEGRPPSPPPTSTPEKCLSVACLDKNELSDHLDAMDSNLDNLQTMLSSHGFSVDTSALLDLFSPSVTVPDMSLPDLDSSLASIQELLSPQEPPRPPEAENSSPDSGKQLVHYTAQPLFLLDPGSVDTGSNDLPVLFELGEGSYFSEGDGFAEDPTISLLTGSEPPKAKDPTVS
# ETV1, sequence (P50549 whole entry): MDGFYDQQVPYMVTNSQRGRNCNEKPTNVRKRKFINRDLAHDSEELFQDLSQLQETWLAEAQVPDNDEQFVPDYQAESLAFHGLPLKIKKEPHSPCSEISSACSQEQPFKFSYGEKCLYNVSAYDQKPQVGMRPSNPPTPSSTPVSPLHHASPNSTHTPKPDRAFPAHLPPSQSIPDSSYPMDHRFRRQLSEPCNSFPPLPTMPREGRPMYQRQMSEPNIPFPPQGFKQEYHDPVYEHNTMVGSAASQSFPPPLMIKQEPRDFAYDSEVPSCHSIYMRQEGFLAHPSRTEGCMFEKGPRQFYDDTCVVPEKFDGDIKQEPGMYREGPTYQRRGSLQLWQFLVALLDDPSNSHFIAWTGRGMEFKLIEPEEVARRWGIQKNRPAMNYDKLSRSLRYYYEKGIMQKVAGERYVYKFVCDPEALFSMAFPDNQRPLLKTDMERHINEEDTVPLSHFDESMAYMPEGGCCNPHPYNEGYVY
sequence,measurement,setting,value
CCATAA,binding signal,FLI1,"1.15 fold enrichment (6-mer frequency, TF over GST control)"
same,binding signal,ELK1,"1.15 fold enrichment (6-mer frequency, TF over GST control)"
same,binding signal,GABPA,"1.19 fold enrichment (6-mer frequency, TF over GST control)"
same,binding signal,ERG,"1.17 fold enrichment (6-mer frequency, TF over GST control)"
same,binding signal,ELF1,"1.15 fold enrichment (6-mer frequency, TF over GST control)"
same,binding signal,EHF,"1.05 fold enrichment (6-mer frequency, TF over GST control)"
same,binding signal,SPI1,"1.17 fold enrichment (6-mer frequency, TF over GST control)"
same,binding signal,SPIB,"1.16 fold enrichment (6-mer frequency, TF over GST control)"
same,binding signal,ELK3,"1.22 fold enrichment (6-mer frequency, TF over GST control)"
same,binding signal,FEV,"1.11 fold enrichment (6-mer frequency, TF over GST control)"
same,binding signal,ETV5,"1.12 fold enrichment (6-mer frequency, TF over GST control)"
same,binding signal,HSF1,"1.29 fold enrichment (6-mer frequency, TF over GST control)"
same,binding signal,SPIC,"1.33 fold enrichment (6-mer frequency, TF over GST control)"
same,binding signal,ELF4,"1.19 fold enrichment (6-mer frequency, TF over GST control)"
same,binding signal,ELK4,"1.11 fold enrichment (6-mer frequency, TF over GST control)"
same,binding signal,ETV2,"1.24 fold enrichment (6-mer frequency, TF over GST control)"
same,binding signal,ELF3,"1.07 fold enrichment (6-mer frequency, TF over GST control)"
same,binding signal,CRX,"1.64 fold enrichment (6-mer frequency, TF over GST control)"
same,binding signal,ETV1,"1.23 fold enrichment (6-mer frequency, TF over GST control)"

# Source: publication PMC7862700, “An all-to-all approach to the identification of sequence-specific readers for epigenetic DNA modifications on cytosine”
